Measurements: PubChem BioAssay AID1159580 (chemical genetic matrix, 2015)
About 2,000 (36%) of roughly 5,500 compounds were called active. About 18% were inconclusive and are not listed. No stated cut-off is given here; in the data, active means normalized growth mostly below about 0.91 (no sharp cut-off); inconclusive means no clear call, values can overlap the other calls; inactive means mostly above about 0.92. The list shows a part of the results.

Test: chemical genetic growth profiling, strain panel (AID 1159580);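 further: tested at 20 µM; growth read once vehicle control cultures reached saturation at 30 °C; 1 = growth at the plate median or of vehicle wells; lower values mean less growth of the strain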
Conditions: S. cerevisiae deletion strains, growth OD

Measured: normalized growth

OC[C@H]1O[C@@H](n2cnc3c(Nc4ccccc4)ncnc32)C(O)[C@H]1O (some centres not stated)
inactive: locus YAL040C, strain CLN3, hits give low values 0.966 | locus YCL061C, strain MRC1 (second series), hits give low values 0.999 | locus YDR363W, strain ESC2, hits give low values 0.908 | locus YER002W, strain NOP16, hits give low values 0.977 | locus YJR075W, strain HOC1, hits give low values 1.01 | locus YMR307W, strain GAS1, hits give low values 1.02 | locus YNL128W, strain TEP1, hits give low values 0.987 | locus YNL175C, strain NOP13, hits give low values 0.98 | locus YNL197C, strain WHI3, hits give low values 0.963 | locus YNL224C, strain SQS1, hits give low values 0.979 | locus YNL322C, strain KRE1, hits give low values 1.02 | locus YOR083W, strain WHI5 (second series), hits give low values 0.96
